Measurements published in the supplement of paper PMC6555819.

What was measured:
Assay in all cases: PBM binding z-score (relative to random genomic background probes); higher = stronger binding; sequences stand for … in GC…GCGATTGACAGCGTAGAATGAAGG
[1] = tested on: FXR:RXRa (NR concentration 270 nM, RXRa partner concentration 90 nM)
Outline: (§1)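 Custom Agilent 4×180K protein-binding microarrays carried double-stranded probes, each with a 34-nt variable region. These regions held direct-repeat seeds, single-nucleotide variants, half-site ablations and random human genomic background sequences. Ligand-free nuclear receptor dimers were incubated on the arrays for 1 h, antibodies against each partner (one per run) detected binding, and scanned fluorescence was regression-normalized. Binding z-scores take the random background probes as reference.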

[2] = tested on: LXRa:RXRa (NR concentration 270 nM, RXRa partner concentration 90 nM)
Outline: as §1

[3] = tested on: LXRa homodimer (NR concentration 270 nM)
Outline: as §1

[4] = tested on: LXRb:RXRa (NR concentration 270 nM, RXRa partner concentration 90 nM)
Outline: as §1

[5] = tested on: LXRb homodimer (NR concentration 270 nM)
Outline: as §1

[6] = tested on: PPARa:RXRa (NR concentration 270 nM, RXRa partner concentration 90 nM)
Outline: as §1

[7] = tested on: PPARg:RXRa (NR concentration 180 nM, RXRa partner concentration 90 nM)
Outline: as §1

[8] = tested on: PPARg:RXRa 270nM:90nM, anti-RXR (NR concentration 270 nM, RXRa partner concentration 90 nM)
Outline: as §1

[9] = tested on: PPARg:RXRa 30nM:10nM, anti-RXR (NR concentration 30 nM, RXRa partner concentration 10 nM)
Outline: as §1

[10] = tested on: PPARg:RXRa 90nM:30nM, anti-RXR (NR concentration 90 nM, RXRa partner concentration 30 nM)
Outline: as §1

[11] = tested on: PPARg:RXRa DBDmut IVT, anti-RXR (DBD mutation: RXRa K156A/R161A, NR concentration 270 nM, RXRa partner concentration 90 nM)
Outline: as §1

[12] = tested on: PPARg:RXRa IVT, anti-PPARg (NR concentration 270 nM, RXRa partner concentration 90 nM)
Outline: as §1

[13] = tested on: PPARg DBDmut:RXRa IVT, anti-PPARg (DBD mutation: PPARg1 K132A/R137A, NR concentration 270 nM, RXRa partner concentration 90 nM)
Outline: as §1

[14] = tested on: PPARg DBDmut IVT, anti-PPARg (DBD mutation: PPARg1 K132A/R137A, NR concentration 270 nM)
Outline: as §1

[15] = tested on: PPARg homodimer (NR concentration 180 nM)
Outline: as §1

[16] = tested on: PXR:RXRa (NR concentration 270 nM, RXRa partner concentration 90 nM)
Outline: as §1

[17] = tested on: PXR homodimer (NR concentration 270 nM)
Outline: as §1

[18] = tested on: RARa:RXR (NR concentration 270 nM, RXRa partner concentration 90 nM)
Outline: as §1

[19] = tested on: RARa homodimer (NR concentration 270 nM)
Outline: as §1

[20] = tested on: RARb:RXRa (NR concentration 270 nM, RXRa partner concentration 90 nM)
Outline: as §1

## AATACAGGGTCACTAGGCCAGATTAGGTACGAAT
[1]
  PBM binding z-score: 6.03
[2]
  PBM binding z-score: 5.16
[3]
  PBM binding z-score: 1.09
[4]
  PBM binding z-score: 4.11
[5]
  PBM binding z-score: 1.11
[6]
  PBM binding z-score: 5.92
[7]
  PBM binding z-score: 7.81
[8]
  PBM binding z-score: 6.39
[9]
  PBM binding z-score: 3.62
[10]
  PBM binding z-score: 5.04
[11]
  PBM binding z-score: 3.7
[12]
  PBM binding z-score: 5.68
[13]
  PBM binding z-score: 1.98
[14]
  PBM binding z-score: 3.15
[15]
  PBM binding z-score: 2.45
[16]
  PBM binding z-score: 3.32
[17]
  PBM binding z-score: 0.427
[18]
  PBM binding z-score: 4.17
[19]
  PBM binding z-score: 0.909
[20]
  PBM binding z-score: 4.09

## CCTAGCAGGCCAATGTGGGTCACTCAAGGCTTGA
[1]
  PBM binding z-score: 0.735
[2]
  PBM binding z-score: 1.67
[3]
  PBM binding z-score: -0.413
[4]
  PBM binding z-score: 0.94
[5]
  PBM binding z-score: -1.16
[6]
  PBM binding z-score: 3.33
[7]
  PBM binding z-score: 1.94
[8]
  PBM binding z-score: 2.65
[9]
  PBM binding z-score: 0.359
[10]
  PBM binding z-score: 1.74
[11]
  PBM binding z-score: 4.05
[12]
  PBM binding z-score: 4.91
[13]
  PBM binding z-score: -0.196
[14]
  PBM binding z-score: -1.11
[15]
  PBM binding z-score: 0.296
[16]
  PBM binding z-score: 1.24
[17]
  PBM binding z-score: -0.313
[18]
  PBM binding z-score: 1.55
[19]
  PBM binding z-score: -0.725
[20]
  PBM binding z-score: 1.54

## ATATGTAGGTTAAGGGTCATTCAAGTTGGTTCGC
[1]
  PBM binding z-score: 5.1
[2]
  PBM binding z-score: 5.2
[3]
  PBM binding z-score: 2.81
[4]
  PBM binding z-score: 4.68
[5]
  PBM binding z-score: 1.33
[6]
  PBM binding z-score: 6.53
[7]
  PBM binding z-score: 11.5
[8]
  PBM binding z-score: 9.66
[9]
  PBM binding z-score: 9.8
[10]
  PBM binding z-score: 10.8
[11]
  PBM binding z-score: 7.49
[12]
  PBM binding z-score: 7.7
[13]
  PBM binding z-score: 1.56
[14]
  PBM binding z-score: 1.82
[15]
  PBM binding z-score: 3.15
[16]
  PBM binding z-score: 5.92
[17]
  PBM binding z-score: 1.73
[18]
  PBM binding z-score: 5.73
[19]
  PBM binding z-score: 1.9
[20]
  PBM binding z-score: 3.79

## AGTCAATGTTCACTAGGTAACGTAAGATTCAGCT
[1]
  PBM binding z-score: -0.318
[2]
  PBM binding z-score: -0.205
[3]
  PBM binding z-score: -0.143
[4]
  PBM binding z-score: -0.121
[5]
  PBM binding z-score: -0.147
[6]
  PBM binding z-score: 0.363
[7]
  PBM binding z-score: 0.656
[8]
  PBM binding z-score: 0.368
[9]
  PBM binding z-score: 0.15
[10]
  PBM binding z-score: 0.302
[11]
  PBM binding z-score: 1.92
[12]
  PBM binding z-score: 2.92
[13]
  PBM binding z-score: 1.08
[14]
  PBM binding z-score: 0.776
[15]
  PBM binding z-score: 0.288
[16]
  PBM binding z-score: -0.0899
[17]
  PBM binding z-score: -0.202
[18]
  PBM binding z-score: -0.181
[19]
  PBM binding z-score: -0.0197
[20]
  PBM binding z-score: 0.143

## GATTCAGGGTCAAGGCCAGAGTACGCGTATTGAT
[1]
  PBM binding z-score: 6.98
[2]
  PBM binding z-score: 5.3
[3]
  PBM binding z-score: 0.175
[4]
  PBM binding z-score: 4.43
[5]
  PBM binding z-score: 0.317
[6]
  PBM binding z-score: 6.12
[7]
  PBM binding z-score: 6.43
[8]
  PBM binding z-score: 6.72
[9]
  PBM binding z-score: 3.1
[10]
  PBM binding z-score: 5.41
[11]
  PBM binding z-score: 3.79
[12]
  PBM binding z-score: 4.63
[13]
  PBM binding z-score: 1.51
[14]
  PBM binding z-score: 0.0606
[15]
  PBM binding z-score: 3.59
[16]
  PBM binding z-score: 4.81
[17]
  PBM binding z-score: 0.452
[18]
  PBM binding z-score: 5.58
[19]
  PBM binding z-score: 0.724
[20]
  PBM binding z-score: 4.92

## ATCTCTAGCTAACAAGTTCAGTGAAAGAGAGGAC
[1]
  PBM binding z-score: 0.604
[2]
  PBM binding z-score: 0.71
[3]
  PBM binding z-score: 0.538
[4]
  PBM binding z-score: 0.504
[5]
  PBM binding z-score: 0.838
[6]
  PBM binding z-score: 0.381
[7]
  PBM binding z-score: 0.2
[8]
  PBM binding z-score: -0.0606
[9]
  PBM binding z-score: 0.335
[10]
  PBM binding z-score: 0.17
[11]
  PBM binding z-score: -0.615
[12]
  PBM binding z-score: 0.373
[13]
  PBM binding z-score: 0.64
[14]
  PBM binding z-score: 1.17
[15]
  PBM binding z-score: 0.988
[16]
  PBM binding z-score: 1.36
[17]
  PBM binding z-score: 1.62
[18]
  PBM binding z-score: 0.744
[19]
  PBM binding z-score: 1.13
[20]
  PBM binding z-score: 1.15

## ACTTACGGGACAACGAGGTTATAGCACGCGTATA
[1]
  PBM binding z-score: 0.442
[2]
  PBM binding z-score: 0.645
[3]
  PBM binding z-score: 0.447
[4]
  PBM binding z-score: 0.958
[5]
  PBM binding z-score: 0.473
[6]
  PBM binding z-score: 1.08
[7]
  PBM binding z-score: 1.01
[8]
  PBM binding z-score: 0.442
[9]
  PBM binding z-score: 0.295
[10]
  PBM binding z-score: 0.32
[11]
  PBM binding z-score: 0.742
[12]
  PBM binding z-score: 0.83
[13]
  PBM binding z-score: 0.547
[14]
  PBM binding z-score: 1
[15]
  PBM binding z-score: 0.641
[16]
  PBM binding z-score: 0.83
[17]
  PBM binding z-score: 0.728
[18]
  PBM binding z-score: 0.933
[19]
  PBM binding z-score: 0.919
[20]
  PBM binding z-score: 1.03
